In the supplement of paper PMC9399229:
Where a name gives a salt, the structure may show the parent alone. Over roughly 1,900 compounds, “relative cell viability (CellTiter-Glo), compound plus cabozantinib, relative to the cabozantinib arm (arm median 1.05; reference not stated)” has its median near 1.1; the lowest 2% begin near 0.15. The sample holds the lowest values, similar compounds and a random draw of the others, so the mix is not that of the screen.

Tested on: Hep3B
Test: relative cell viability (CellTiter-Glo), compound plus cabozantinib, relative to the cabozantinib arm (arm median 1.05; reference not stated) (fraction); higher = more viable cells (less growth inhibition)
Settings: cabozantinib 2 µM; 4 days

Going from CCOc1cc2ncc(C#N)c(Nc3ccc(F)c(Cl)c3)c2cc1NC(=O)/C=C/CN(C)C [Pelitinib (EKB-569)] to C=CC(=O)Nc1ccc2ncnc(Nc3ccc(OCc4cccc(F)c4)c(Cl)c3)c2c1, the relative cell viability falls from 0.9 to 0.775.

CC(=O)C1=C(O)C=C2Oc3c(C(C)=O)c(O)c(C)c(O)c3C2(C)C1=O (single isomer, unassigned; (+)) [(+)-Usniacin] and CCOC(=O)C1=C(C)NC(C)=C(C(=O)OC)C1c1cccc(Cl)c1Cl (stereo not given) [Felodipine] are the same in relative cell viability: 1.11 for the first, 1.11 for the second.

C[C@H]1Oc2cc(cnc2N)-c2c(nn(C)c2C#N)CN(C)C(=O)c2ccc(F)cc21 and CCN1C[C@H](C)n2c(c(O)c3c(=O)n(Cc4ccc(F)c(Cl)c4)nc(C(=O)NC)c32)C1=O are the same in relative cell viability: 1.14 for the first, 1.14 for the second.

Compared with C[C@@H](O)[C@H]1C(=O)N2C(C(=O)O)=C(S[C@@H]3CN[C@H](C(=O)N(C)C)C3)[C@H](C)[C@H]12 [Meropenem], CC[C@H]1[C@@H](O)[C@@H]2[C@H](CC[C@]3(C)[C@@H]([C@H](C)CCC(=O)O)CC[C@@H]23)[C@@]2(C)CC[C@@H](O)C[C@@H]12 [Obeticholic Acid] is lower in relative cell viability: 1.17 for the first, 1.12 for the second.

Compared with CC[C@@]1(O)C(=O)OCc2c1cc1n(c2=O)Cc2cc3cc(O)ccc3nc2-1 [(S)-10-Hydroxycamptothecin], CCc1c2c(nc3ccc(O)cc13)-c1cc3c(c(=O)n1C2)COC(=O)[C@]3(O)CC is higher in relative cell viability: 0.137 for the first, 0.176 for the second.

First: CC[C@@]1(O)C(=O)OCc2c1cc1n(c2=O)Cc2cc3c(CN(C)C)c(O)ccc3nc2-1 [Topotecan HCl]
Second: Cc1cccc(-c2nn3c(c2-c2ccnc4ccc(C(N)=O)cc24)CCC3)n1
The relative cell viability of the first is lower: 0.556 for the first, 0.91 for the second.

First: CC(C)(C(=O)NCC(F)(F)C(F)(F)F)C(=O)N[C@@H]1C(=O)Nc2ccccc2-c2ccccc21
Second: COc1cccc2c1c(O)c(C(=O)N(C)c1ccc(C(F)(F)F)cc1)c(=O)n2C [Tasquinimod]
The relative cell viability of the first is lower: 1.04 for the first, 1.19 for the second.

Going from C[C@]12C=CC(=O)N[C@@H]1CC[C@@H]1[C@@H]2CC[C@]2(C)[C@@H](C(=O)Nc3cc(C(F)(F)F)ccc3C(F)(F)F)CC[C@@H]12 [Dutasteride] to O=C(/C=C\n1cnc(-c2cc(C(F)(F)F)cc(C(F)(F)F)c2)n1)N1CC(F)(F)C1, the relative cell viability falls from 1.12 to 0.32.

Going from O=C(COc1ccc(C(=O)c2ccccc2)cc1)NC1CCN(Cc2ccccc2)CC1 [AdipoRon] to O=C(O[C@H]1CN2CCC1CC2)N1CCc2ccccc2[C@@H]1c1ccccc1 [Solifenacin succinate], the relative cell viability rises from 1.06 to 1.11.

Going from Cc1[nH]nc2ccc(-c3cncc(OC[C@@H](N)Cc4ccccc4)c3)cc12 to Cn1cc(/C=C2\C(=O)Nc3cccnc32)c2ccccc21, the relative cell viability rises from 0.11 to 1.

First: O=C(O)Cc1cc(I)c(Oc2ccc(O)c(I)c2)c(I)c1 [Tiratricol]
Second: O=C(O)CCCc1c[nH]c2ccccc12 [3-Indolebutyric acid (IBA)]
The relative cell viability of the first is lower: 0.888 for the first, 1.07 for the second.

Going from CSc1nc2cc(Cl)c(Oc3cccc(Cl)c3Cl)cc2[nH]1 [Triclabendazole] to Cc1c(OCC(F)(F)F)ccnc1C[S+]([O-])c1nc2ccccc2[nH]1 (stereo not given) [Lansoprazole], the relative cell viability rises from 1.14 to 1.2.

Going from CC12CC3CC(C)(C1)CC(N)(C3)C2 [Memantine HCl] to CC1=C(C(=O)OC2CCCCC2)C(c2ccc([N+](=O)[O-])cc2)C2=C(CC(C)(C)CC2=O)N1 (stereo not given), the relative cell viability rises from 1.1 to 1.31.

Compared with O=C(/C=C/c1cccc(S(=O)(=O)Nc2ccccc2)c1)NO [Belinostat (PXD101)], O=C(C=Cc1ccccc1)NC(NC(=S)Nc1ccc(Cl)cc1)C(Cl)(Cl)Cl (stereo not given) is higher in relative cell viability: 0.149 for the first, 1.14 for the second.

Going from Cn1cc(/C=C/C(=O)c2cccc(F)c2)cc1/C=C/C(=O)NO to O=C(/C=C/c1ccc(CN(CCO)CCc2c[nH]c3ccccc23)cc1)NO [LAQ824 (Dacinostat)], the relative cell viability falls from 1.19 to 0.11.

Going from COC(=O)N[C@H](C(=O)N[C@@H](Cc1ccccc1)[C@@H](O)CN(Cc1ccc(-c2ccccn2)cc1)NC(=O)[C@@H](NC(=O)OC)C(C)(C)C)C(C)(C)C [Atazanavir Sulfate] to COc1ccc(C[C@H](NC(=O)[C@H](C)NC(=O)CN2CCOCC2)C(=O)N[C@@H](Cc2ccccc2)C(=O)[C@@]2(C)CO2)cc1, the relative cell viability falls from 0.969 to 0.23.

First: Fc1cc(-c2cccc3ncc(-c4cnn(C5CCNCC5)c4)nc23)cc(F)c1CN1CCOCC1
Second: CN1CCN(CCOc2cc(OC3CCOCC3)c3c(Nc4c(Cl)ccc5c4OCO5)ncnc3c2)CC1 [Saracatinib (AZD0530)]
The relative cell viability of the first is higher: 1.11 for the first, 1.09 for the second.

Compared with CN1CCN2c3ncccc3Cc3ccccc3C2C1 (stereo not given) [Mirtazapine], O=C(O)c1cc(C(F)(F)F)ccc1N1CC[C@H](OCc2ccccn2)C1 is lower in relative cell viability: 1.01 for the first, 0.958 for the second.

First: O=C1NC(=O)[C@@H](c2cn3c4c(cccc24)CCC3)[C@@H]1c1c[nH]c2ccccc12 [Tivantinib (ARQ 197)]
Second: OCc1c[nH]c2ccccc12 [Indole-3-carbinol]
The relative cell viability of the first is lower: 0.835 for the first, 1.11 for the second.

CC(C)n1c(/C=C/C(O)CC(O)CC(=O)O)c(-c2ccc(F)cc2)c2ccccc21 (stereo not given) [Fluvastatin Sodium] and COc1ccc(S(=O)(=O)N(CCO)c2ccccc2CN(C)C/C=C/c2ccc(Cl)cc2)cc1 [KN-93 Phosphate] are the same in relative cell viability: 1.14 for the first, 1.14 for the second.

First: COc1ccc(-c2ccc3c(N4CCOCC4)nc(N4C[C@@H](C)O[C@@H](C)C4)nc3n2)cc1CO
Second: S=C(NCc1ccc2c(c1)OCO2)N1CCN(c2ncnc3c2oc2ccccc23)CC1 [Amuvatinib (MP-470)]
The relative cell viability of the first is lower: 0.773 for the first, 1.03 for the second.

First: CNc1ncnc2c1ncn2[C@@H]1O[C@H](CO)[C@@H](O)[C@H]1O [N6-methyladenosine (m6A)]
Second: COc1nc(N)nc2c1ncn2[C@@H]1O[C@H](CO)[C@@H](O)[C@@H]1O [Nelarabine]
The relative cell viability of the first is higher: 1.21 for the first, 1.17 for the second.

Going from COc1ccc(C[C@H](N)C(=O)N[C@H]2[C@@H](O)[C@H](n3cnc4c(N(C)C)ncnc43)O[C@@H]2CO)cc1 [Puromycin 2HCl] to CCCc1ccc(OCC(=O)N(Cc2nc(-c3cccnc3)no2)C(C)C)cc1, the relative cell viability rises from 0.0197 to 1.16.

Going from Cc1cnc(Nc2ccc(N3CCN(C)CC3)cc2)nc1Nc1cccc(S(=O)(=O)NC(C)(C)C)c1 to C=CC(=O)Nc1cccc(Sc2nc(Nc3ccc(N4CCN(C)CC4)cc3)ncc2Cl)c1, the relative cell viability rises from 0.281 to 0.747.

Compared with C=CCn1c(=O)c2cnc(Nc3ccc(N4CCN(C)CC4)cc3)nc2n1-c1cccc(C(C)(C)O)n1, CN1CCC(CNc2ccc3ncc(-c4cccc(OC(F)(F)F)c4)n3n2)CC1 [SGI-1776 free base] is higher in relative cell viability: 0.144 for the first, 0.976 for the second.

Going from C#C[C@]1(O)CC[C@H]2[C@@H]3CCC4=CC(=O)CC[C@@H]4[C@H]3CC[C@@]21C [Norethindrone] to CC(=O)S[C@@H]1CC2=CC(=O)CC[C@]2(C)[C@H]2CC[C@@]3(C)[C@@H](CC[C@@]34CCC(=O)O4)[C@H]12 [Spironolactone], the relative cell viability rises from 1.06 to 1.1.

Going from CC1(C)S[C@@H]2[C@H](NC(=O)[C@H](N)c3ccccc3)C(=O)N2[C@H]1C(=O)O [Ampicillin Trihydrate] to CC(C(=O)O)c1ccc(C(=O)c2cccs2)cc1 (stereo not given) [Suprofen], the relative cell viability rises from 1.08 to 1.11.

First: CC1(C)S[C@@H]2[C@H](NC(=O)[C@H](N)c3ccccc3)C(=O)N2[C@H]1C(=O)O [Ampicillin sodium]
Second: CC(C)C(=O)Oc1ccc(CO)cc1[C@H](CCN(C(C)C)C(C)C)c1ccccc1 [Fesoterodine Fumarate]
The relative cell viability of the first is higher: 1.16 for the first, 1.1 for the second.

Compared with OC[C@H]1O[C@H](O[C@]2(CCl)O[C@H](CCl)[C@@H](O)[C@@H]2O)[C@H](O)[C@@H](O)[C@H]1Cl [Sucralose], Cn1c(=O)c2c(ncn2CC(O)CO)n(C)c1=O (stereo not given) [Dyphylline] is higher in relative cell viability: 1.05 for the first, 1.22 for the second.

Going from CC(=O)OCOC(=O)CN(CC(=O)OCOC(C)=O)c1ccccc1OCCOc1ccccc1N(CC(=O)OCOC(C)=O)CC(=O)OCOC(C)=O to CCOC(=O)C1=C(N)Oc2ccc(Br)cc2C1C(C#N)C(=O)OCC (stereo not given), the relative cell viability falls from 1.22 to 1.02.

Compared with CCc1cc(Nc2nccc(-c3c(-c4ccc(OC)c(C(=O)Nc5c(F)cccc5F)c4)nc4ccccn34)n2)c(OC)cc1N1CCC(N2CCN(S(C)(=O)=O)CC2)CC1, COc1cc(F)c(F)c(Nc2ccc(I)cc2F)c1NS(=O)(=O)C1(C[C@H](O)CO)CC1 [Refametinib (RDEA119, Bay 86-9766)] is lower in relative cell viability: 1.32 for the first, 0.196 for the second.

Compared with Cc1cccc(C)c1NC(=O)C1CCCCN1C (stereo not given) [Mepivacaine HCl], Cn1c(=O)c(F)c(Nc2ccc(I)cc2F)c2c(=O)n(C[C@@H](O)CO)cnc21 is lower in relative cell viability: 1.03 for the first, 0.14 for the second.

Molecule C[C@@H](CN1CC(=O)NC(=O)C1)N1CC(=O)NC(=O)C1 [Dexrazoxane HCl (ICRF-187, ADR-529)] has a relative cell viability of 1.1.
